Structures are written as SMILES.

For one experiment, the target named is T1, Tyrosine-protein kinase Tec (Homo sapiens) (UniProt P42680).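 Also: each value is the mean of the inhibition measurements.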
T1 sequence (whole entry): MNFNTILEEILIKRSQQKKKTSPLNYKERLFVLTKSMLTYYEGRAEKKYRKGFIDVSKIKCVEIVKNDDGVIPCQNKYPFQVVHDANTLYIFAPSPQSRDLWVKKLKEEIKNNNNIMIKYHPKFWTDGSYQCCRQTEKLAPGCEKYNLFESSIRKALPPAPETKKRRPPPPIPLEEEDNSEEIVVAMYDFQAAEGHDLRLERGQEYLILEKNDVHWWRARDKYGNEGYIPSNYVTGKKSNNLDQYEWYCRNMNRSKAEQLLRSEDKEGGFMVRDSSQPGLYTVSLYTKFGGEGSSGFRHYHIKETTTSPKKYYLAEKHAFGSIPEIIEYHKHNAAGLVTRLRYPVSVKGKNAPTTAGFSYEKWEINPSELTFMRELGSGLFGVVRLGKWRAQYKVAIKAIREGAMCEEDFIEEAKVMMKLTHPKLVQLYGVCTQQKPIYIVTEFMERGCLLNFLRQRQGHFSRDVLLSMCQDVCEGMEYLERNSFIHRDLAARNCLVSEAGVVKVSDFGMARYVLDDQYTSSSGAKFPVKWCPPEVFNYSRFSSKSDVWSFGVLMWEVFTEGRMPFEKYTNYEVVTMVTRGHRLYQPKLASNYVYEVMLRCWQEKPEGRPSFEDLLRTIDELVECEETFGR
The note with it: at 1 µM.
With `COc1cccc(-n2cnc3c(N/N=C/c4ccncc4)ncnc32)c1`, the inhibition (in general, the drop in the measured response relative to a control, in per cent) came to 5.03%.

Consider `Fc1ccc(-c2ncn(C3CCNCC3)c2-c2ccnc(Oc3ccc(F)c(F)c3)n2)cc1`, for which the inhibition is 0.11%.

Regarding `Cc1ccc(C(=O)NC2CCC2)cc1-c1ccc(C(=O)NCC2CC2)cc1`, the inhibition is 2.28%.

Turning to `C[C@@H](Oc1cc(-n2cnc3ccc(OC4CCN(C)CC4)cc32)sc1C(N)=O)c1ccccc1Cl`, the inhibition stood at 1.73%.

Consider `CCS(=O)(=O)c1ccc(OC)c(Nc2ncc(-c3ccccc3Cl)o2)c1`, for which the inhibition amounted to 5.03%.

For the compound `CCC(=O)Nc1ccc(C)c(-c2ccc(C(=O)NCC3CC3)cc2)c1`, the inhibition worked out at 2.28%.

Take `O=C(Nc1n[nH]c2cc(-c3cc(F)ccc3F)ccc12)C1CC1`: the inhibition is 4.04%.

As to `O=C1NC(=O)C(c2cccc(Cl)c2)=C1Nc1ccc(Cl)c(C(=O)O)c1`, the inhibition turned out to be 2.84%.

In the case of `CS(=O)(=O)CCNCc1ccc(-c2ccc3ncnc(Nc4ccc(OCc5ccccc5)c(Br)c4)c3c2)o1`, the inhibition is 1.49%.

As to `COc1ccc2ncn(-c3cc(O[C@H](C)c4ccccc4Cl)c(C(N)=O)s3)c2c1`, the inhibition is 0.84%.

`Cc1ccc(C(=O)NC(C)C)cc1-c1ccc(C(=O)NCC2CC2)cc1`: the inhibition is -2.37%.

As for `O=C(Nc1ccc(Oc2ccc3[nH]c(NC(=O)c4ccccc4)nc3c2)cc1)Nc1cc(C(F)(F)F)ccc1F`, the inhibition stood at 8.67%.

For the compound `C[C@@H](Oc1cc(-n2cnc3ccc(OCC4CCN(C)CC4)cc32)sc1C(N)=O)c1ccccc1Cl`, the inhibition amounted to 6.29%.

With `COc1ccc2cc(-c3c(-c4ccncc4)nc(-c4ccc([S+](C)[O-])cc4C)n3C)ccc2c1` (stereo not drawn), the inhibition was found to be 0.84%.

With `CCc1ccc(Oc2nccc(-c3c(-c4ccc(F)cc4)ncn3C3CCNCC3)n2)cc1`, the inhibition was determined as 4.84%.

With `O=C(NCC1CC1)c1ccc(-c2cccc(C(=O)NC3CC3)c2)cc1`, the inhibition is 6.01%.

On to `CS(=O)(=O)CCNCc1cc(-c2cc3c(Nc4ccc(OCc5cccc(F)c5)c(Cl)c4)ncnc3s2)cs1`, for which the inhibition amounted to 7%.

Regarding `Fc1ccc(-c2ncn(C3CCNCC3)c2-c2ccnc(Oc3ccc4c(c3)OCO4)n2)cc1`, the inhibition stood at 5.37%.

For `NS(=O)(=O)c1ccc(N/N=C2\C(=O)Nc3ccc(C(=O)NCCCn4ccnc4)cc32)cc1`, the inhibition is 10.5%.

For `NC(=O)Cc1ccccc1Oc1nccc(-c2c(-c3ccc(F)cc3)ncn2C2CCNCC2)n1`, the inhibition is 4.45%.

Consider `COc1cccc(/C=N/Nc2ncnc3c2cnn3-c2cccc(OC)c2)c1`, for which the inhibition was 4.79%.

On to `COc1ccc(-c2ccc3c(NC(=O)C4CC4)n[nH]c3n2)cc1`, for which the inhibition amounted to 2.47%.

With `Fc1ccc(-c2ncn(CCCN3CCOCC3)c2-c2ccncc2)cc1`, the inhibition turned out to be 2.36%.

For `Fc1ccc(-c2c(-c3ccncc3)nc3n2CCS3)cc1`, the inhibition was -0.75%.

Consider `CN(C)c1ccc2c(c1)/C(=C/Nc1ccc(S(N)(=O)=O)cc1)C(=O)N2`, for which the inhibition turned out to be 2.35%.

With `c1ccc(-c2n[nH]cc2-c2ccnc(-c3ccc(OCCN4CCOCC4)cc3)c2)nc1`, the inhibition was 4.59%.

For the compound `COC(=O)Nc1nc2ccc(Sc3ccc(NC(=O)Nc4cc(C(F)(F)F)ccc4F)cc3)cc2[nH]1`, the inhibition amounted to 5.46%.

Take `COc1cc(Nc2ncc(-c3ccccc3)o2)cc(OC)c1OC`: the inhibition was found to be 4.55%.

Regarding `Fc1ccc(-c2nc3n(c2-c2ccncc2)CCS3)cc1`, the inhibition was determined as 2.31%.

On to `C#Cc1cccc(Nc2ncnc3ccc(OCCCCNCCS(C)(=O)=O)cc23)c1`, for which the inhibition is 9.84%.

As to `COc1ccc(C2=C(N3CCc4ccccc43)C(=O)NC2=O)cc1`, the inhibition amounted to 6.81%.

With `COc1cc(N2CCN(C(C)C)CC2)ccc1Nc1nc(Nc2ccc(F)cc2C(=O)NC[C@@H](O)CO)c2cc[nH]c2n1`, the inhibition was found to be 1.93%.

On to `Fc1ccc(-c2ncn(C3CCNCC3)c2-c2ccnc(Oc3ccc(Oc4ccccc4)cc3)n2)cc1`, for which the inhibition is 3.11%.

Turning to `CCc1cccc(CC)c1/C=C/c1cncc(C(=O)NC)c1`, the inhibition came out at 7.25%.

The target of another experiment is Angiopoietin-1 receptor (Homo sapiens) (UniProt Q02763). The note with it: at 0.1 µM.
Sequence of Angiopoietin-1 receptor (Homo sapiens) (Q02763 whole entry): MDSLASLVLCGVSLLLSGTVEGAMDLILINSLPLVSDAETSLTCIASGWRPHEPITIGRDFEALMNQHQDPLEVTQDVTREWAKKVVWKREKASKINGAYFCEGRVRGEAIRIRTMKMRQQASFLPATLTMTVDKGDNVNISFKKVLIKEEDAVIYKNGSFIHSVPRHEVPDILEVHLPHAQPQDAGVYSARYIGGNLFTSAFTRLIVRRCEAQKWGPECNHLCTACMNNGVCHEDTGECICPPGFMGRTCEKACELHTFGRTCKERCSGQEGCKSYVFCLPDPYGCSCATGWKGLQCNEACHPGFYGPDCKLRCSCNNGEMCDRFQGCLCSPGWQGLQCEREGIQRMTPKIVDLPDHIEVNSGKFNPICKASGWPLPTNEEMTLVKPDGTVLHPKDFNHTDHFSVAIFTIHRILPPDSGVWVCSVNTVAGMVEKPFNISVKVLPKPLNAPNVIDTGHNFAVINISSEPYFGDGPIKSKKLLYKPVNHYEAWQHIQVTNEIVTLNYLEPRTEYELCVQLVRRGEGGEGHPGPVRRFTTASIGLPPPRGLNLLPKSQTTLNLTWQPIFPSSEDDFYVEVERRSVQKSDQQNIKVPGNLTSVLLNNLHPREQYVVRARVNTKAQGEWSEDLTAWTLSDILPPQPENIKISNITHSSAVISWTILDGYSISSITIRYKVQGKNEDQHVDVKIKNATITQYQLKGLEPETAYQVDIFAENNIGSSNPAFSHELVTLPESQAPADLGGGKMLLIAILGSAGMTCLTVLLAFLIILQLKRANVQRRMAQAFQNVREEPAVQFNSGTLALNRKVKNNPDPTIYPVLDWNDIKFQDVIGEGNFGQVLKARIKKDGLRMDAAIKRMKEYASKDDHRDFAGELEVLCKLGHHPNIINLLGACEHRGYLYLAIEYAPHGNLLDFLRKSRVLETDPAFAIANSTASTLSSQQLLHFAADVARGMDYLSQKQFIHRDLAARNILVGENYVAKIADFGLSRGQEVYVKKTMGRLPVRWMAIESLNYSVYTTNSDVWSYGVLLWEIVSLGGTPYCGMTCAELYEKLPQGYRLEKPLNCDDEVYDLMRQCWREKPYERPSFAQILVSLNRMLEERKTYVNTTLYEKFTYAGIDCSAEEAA
`COc1cccc(-n2cnc3c(N/N=C/c4ccncc4)ncnc32)c1`: the inhibition is -0.9%.

On to `Fc1ccc(-c2ncn(C3CCNCC3)c2-c2ccnc(Oc3ccc(F)c(F)c3)n2)cc1`, for which the inhibition was 0.38%.

For the compound `Cc1ccc(C(=O)NC2CCC2)cc1-c1ccc(C(=O)NCC2CC2)cc1`, the inhibition was 2.59%.

For the compound `C[C@@H](Oc1cc(-n2cnc3ccc(OC4CCN(C)CC4)cc32)sc1C(N)=O)c1ccccc1Cl`, the inhibition was determined as 7.19%.

As to `CCS(=O)(=O)c1ccc(OC)c(Nc2ncc(-c3ccccc3Cl)o2)c1`, the inhibition came out at 0.48%.

For the compound `CCC(=O)Nc1ccc(C)c(-c2ccc(C(=O)NCC3CC3)cc2)c1`, the inhibition was determined as 4.73%.

As for `O=C(Nc1n[nH]c2cc(-c3cc(F)ccc3F)ccc12)C1CC1`, the inhibition turned out to be 3.35%.

For `O=C1NC(=O)C(c2cccc(Cl)c2)=C1Nc1ccc(Cl)c(C(=O)O)c1`, the inhibition stood at 1.75%.

`CS(=O)(=O)CCNCc1ccc(-c2ccc3ncnc(Nc4ccc(OCc5ccccc5)c(Br)c4)c3c2)o1`: the inhibition came to 0.77%.

For the compound `COc1ccc2ncn(-c3cc(O[C@H](C)c4ccccc4Cl)c(C(N)=O)s3)c2c1`, the inhibition was determined as 1.72%.

For the compound `Cc1ccc(C(=O)NC(C)C)cc1-c1ccc(C(=O)NCC2CC2)cc1`, the inhibition was -0.76%.

For `O=C(Nc1ccc(Oc2ccc3[nH]c(NC(=O)c4ccccc4)nc3c2)cc1)Nc1cc(C(F)(F)F)ccc1F`, the inhibition was 9.81%.

`C[C@@H](Oc1cc(-n2cnc3ccc(OCC4CCN(C)CC4)cc32)sc1C(N)=O)c1ccccc1Cl`: the inhibition worked out at 4.83%.

Turning to `COc1ccc2cc(-c3c(-c4ccncc4)nc(-c4ccc([S+](C)[O-])cc4C)n3C)ccc2c1` (stereo not drawn), the inhibition is 76.9%.

`CCc1ccc(Oc2nccc(-c3c(-c4ccc(F)cc4)ncn3C3CCNCC3)n2)cc1`: the inhibition amounted to 3.66%.

`O=C(NCC1CC1)c1ccc(-c2cccc(C(=O)NC3CC3)c2)cc1`: the inhibition was determined as 2.21%.

`CS(=O)(=O)CCNCc1cc(-c2cc3c(Nc4ccc(OCc5cccc(F)c5)c(Cl)c4)ncnc3s2)cs1`: the inhibition turned out to be 8.64%.

Turning to `Fc1ccc(-c2ncn(C3CCNCC3)c2-c2ccnc(Oc3ccc4c(c3)OCO4)n2)cc1`, the inhibition was 7.45%.

`NS(=O)(=O)c1ccc(N/N=C2\C(=O)Nc3ccc(C(=O)NCCCn4ccnc4)cc32)cc1`: the inhibition came out at 2.3%.

As to `NC(=O)Cc1ccccc1Oc1nccc(-c2c(-c3ccc(F)cc3)ncn2C2CCNCC2)n1`, the inhibition is 3.62%.

For the compound `COc1cccc(/C=N/Nc2ncnc3c2cnn3-c2cccc(OC)c2)c1`, the inhibition is 5.3%.

On to `COc1ccc(-c2ccc3c(NC(=O)C4CC4)n[nH]c3n2)cc1`, for which the inhibition worked out at 2.75%.

`Fc1ccc(-c2ncn(CCCN3CCOCC3)c2-c2ccncc2)cc1`: the inhibition turned out to be 1.37%.

With `Fc1ccc(-c2c(-c3ccncc3)nc3n2CCS3)cc1`, the inhibition stood at 2.27%.

With `CN(C)c1ccc2c(c1)/C(=C/Nc1ccc(S(N)(=O)=O)cc1)C(=O)N2`, the inhibition was 1.03%.

`c1ccc(-c2n[nH]cc2-c2ccnc(-c3ccc(OCCN4CCOCC4)cc3)c2)nc1`: the inhibition came out at 4.66%.

`COC(=O)Nc1nc2ccc(Sc3ccc(NC(=O)Nc4cc(C(F)(F)F)ccc4F)cc3)cc2[nH]1`: the inhibition turned out to be 21.1%.

For the compound `COc1cc(Nc2ncc(-c3ccccc3)o2)cc(OC)c1OC`, the inhibition was determined as 0.66%.

Consider `Fc1ccc(-c2nc3n(c2-c2ccncc2)CCS3)cc1`, for which the inhibition was 3.17%.

Consider `C#Cc1cccc(Nc2ncnc3ccc(OCCCCNCCS(C)(=O)=O)cc23)c1`, for which the inhibition came out at 5.13%.

In the case of `COc1ccc(C2=C(N3CCc4ccccc43)C(=O)NC2=O)cc1`, the inhibition was 2.29%.

For `COc1cc(N2CCN(C(C)C)CC2)ccc1Nc1nc(Nc2ccc(F)cc2C(=O)NC[C@@H](O)CO)c2cc[nH]c2n1`, the inhibition came to 2.59%.

As to `Fc1ccc(-c2ncn(C3CCNCC3)c2-c2ccnc(Oc3ccc(Oc4ccccc4)cc3)n2)cc1`, the inhibition is 3.79%.

Take `CCc1cccc(CC)c1/C=C/c1cncc(C(=O)NC)c1`: the inhibition is 1.3%.
